KCNH2 3.1 block – KCNH2 3.1 (human) potassium channel inhibition; U2OS KCNH2 3.1, thallium flux FluxOr; stronger effect = lower value; AID 720553; hit rate 0.95% among 340,000; activity change, % (tested at about 1.8 µM);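 active = maximum activity change below -70%; inconclusive = maximum activity change from -70% to -50%; inactive = maximum activity change above -50%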;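 note: thallium influx rate constant from kinetic fluorescence after stimulation buffer; % is set by controls: 0 for no effect and ±100 for the full control effect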
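Thallium flux via FluxOr fluorescence (Red40 quencher, 45 min loading) in U2OS cells virally expressing the KCNH2 3.1 isoform (1.77 x 10^8 /mL virus, overnight at 37 C). Rate constants from 2-min kinetic reads post-stimulation, normalised to positive and negative controls.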
RXFP1 antagonist – antagonists of human relaxin receptor RXFP1 | activity change, negative = inhibition, % at 57.5 µM | HEK293-RXFP1, relaxin-stimulated cAMP HTRF, 30 min; stronger effect = lower value | hit rate 0.59% among 350,000 | Q9HBX9 | AID 1259400;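 active = activity change of -60% or lower, but not beyond a set lower limit; inconclusive = change between -60% and -40%, or beyond the set limit; inactive = change above -40%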; note: % is set by controls: 0 for no effect and ±100 for the full control effect
Target sequence (Q9HBX9 whole entry, looked up): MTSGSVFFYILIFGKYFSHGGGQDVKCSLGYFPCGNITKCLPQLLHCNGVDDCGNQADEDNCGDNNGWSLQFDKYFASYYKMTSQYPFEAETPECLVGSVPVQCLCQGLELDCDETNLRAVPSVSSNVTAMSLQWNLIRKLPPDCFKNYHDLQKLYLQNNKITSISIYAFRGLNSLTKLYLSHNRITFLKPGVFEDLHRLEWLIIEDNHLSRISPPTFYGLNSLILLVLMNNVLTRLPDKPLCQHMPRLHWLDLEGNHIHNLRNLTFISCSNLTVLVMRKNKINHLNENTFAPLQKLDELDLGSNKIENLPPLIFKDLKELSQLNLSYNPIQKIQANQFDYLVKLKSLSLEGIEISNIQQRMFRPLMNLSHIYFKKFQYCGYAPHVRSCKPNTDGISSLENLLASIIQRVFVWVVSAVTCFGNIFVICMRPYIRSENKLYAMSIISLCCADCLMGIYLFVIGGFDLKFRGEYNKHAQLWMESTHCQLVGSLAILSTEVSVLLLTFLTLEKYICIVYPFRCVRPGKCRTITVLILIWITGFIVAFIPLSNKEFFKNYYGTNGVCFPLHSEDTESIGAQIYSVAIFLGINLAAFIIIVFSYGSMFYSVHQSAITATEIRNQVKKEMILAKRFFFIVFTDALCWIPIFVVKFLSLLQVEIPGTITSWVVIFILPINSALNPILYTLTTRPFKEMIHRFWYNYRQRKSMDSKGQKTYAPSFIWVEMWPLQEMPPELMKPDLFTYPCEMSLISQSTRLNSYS
GRP78 ERSR act – ER stress response induction in glioma; hit rate 0.02% among 420,000; Potency, µM, for inactives: top-dose activation, most hits filed as activators; U87-MG GRP78 promoter luciferase reporter, 16 h; note: potency is the fitted concentration of half-maximal effect; series mostly up to about 76 µM; % of control where 0% means no effect; nearly all actives have a fitted effect of over 35% in size
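Stably transfected U87-MG human glioma cells carrying a GRP78-based luminescent sensor were seeded at 1000 cells/well, pin-dosed with compounds and incubated 16 h. Luciferase reagent was then added, and end-point luminescence was read after 10 min at room temperature.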
RXFP1 ag – agonists of human relaxin receptor RXFP1; Q9HBX9; HEK293T-RXFP1 cAMP TR-FRET, 30 min; response scale: percent of porcine relaxin response, buffer zero; Potency, µM (series often up to 57.5 µM), for the others: top-dose activation, hits mostly activators; hit rate 0.3% among 370,000; AID 2676; note: potency is the fitted concentration of half-maximal effect; % is set by controls: 0 for no effect and ±100 for the full control effect; nearly all actives have a fitted effect of over 60% in size
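Agonist response is measured as cAMP accumulation in an RXFP1-transfected HEK293T line under PDE4 inhibition. Values are scaled between buffer-only and 29 nM porcine relaxin, and EC50s come from standard Hill equation fits.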
PTHR1 agonist – agonists of human PTHR1 parathyroid hormone receptor; Q03431; HEK293 GP2 PTHR1 cells, GloSensor cAMP luminescence, 1 h; Potency, µM (highest dose often 115 µM), for the others: top-dose activation, most hits filed as activators; hit rate 0.075% among 410,000; note: potency is the fitted concentration of half-maximal effect; nearly all actives have a fitted effect of over 55% in size
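HEK-293-derived GP2 cells expressing PTHR1 and a GloSensor cAMP reporter, 3,000/well, plated overnight, given luciferin plus IBMX (each 0.5 mM as added) for 1 h at 37 °C, then compound for 1 h at 37 °C. Luminescence was read after 15 min at room temperature.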
hERG WT inh – blocks the wildtype human KCNH2 potassium channel | Q12809 | U2OS, BacMam KCNH2, thallium flux FluxOr; stronger effect = lower value | activity change, % at 1.84 µM | hit rate 0.37% among 340,000 | AID 720551;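 active = maximum activity change below -70%; inconclusive = maximum activity change between -70% and -50%; inactive = maximum activity change above -50%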; note: % is set by controls: 0 for no effect and ±100 for the full control effect
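U2OS cells were transduced with wild-type KCNH2 virus (2.03 x 10^8 / mL) for 4 h at room temperature, then cultured overnight at 37 C. Thallium flux was read with FluxOr dye. Rate constants were normalized to DMSO controls.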
Numbers without * were called inactive; i = inactive; ? = inconclusive; / = no result shown; [ ] = dose if it differs, or a comment. An excerpt weighted towards active compounds, which were near 1.4% of everything screened. Unless noted, calls come from the whole dose curve; as a rule, active = well fitted curve in the direction sought with a large enough effect; inconclusive = small, poorly fitted or top-dose-only effect, or another doubt; inactive = no such curve, though single readings can be large; an effect the other way counts as inactive or inconclusive.

SMILES	KCNH2 3.1 block	RXFP1 antagonist	GRP78 ERSR act	RXFP1 ag	PTHR1 agonist	hERG WT inh
Cn1cc(Br)c(C(=O)Nc2c(F)c(F)c(F)c(F)c2F)n1	27	18	-1%	6%	-2%	3
Nc1ccc(C(=O)OCC(=O)N2c3ccccc3Sc3ccccc32)cc1[N+](=O)[O-]	-4	-11	-4%	0%	i	1
O=C(Nc1ccnn1C1CCN(CC2CC=CCC2)CC1)c1ccccc1 (stereo unspecified)	-27	6	-4%	1%	24%	53
O=C1CCc2c(ccc3ccccc23)O1	/	/	-3%	/	/	/
CCOc1ccc(NC(=O)COC(=O)c2ccc(S(=O)(=O)N3CCOCC3)cc2)cc1	3	8	-3%	/	i	11
O=C1OC(O)c2cccc3cccc1c23 (stereo unspecified)	-71*	-7	-6%	/	i	5
O=C1c2[nH]nc(-c3ccccc3O)c2C(c2cccc(OCc3ccccc3)c2)N1CCCO (stereo unspecified)	/	-64*	17%	2%	-13%	/
CCOc1ccc(NC(=O)CN2CCN(c3ccc(F)cc3)CC2)cc1	32	-4	1%	5%	-4%	1
Cn1cnc(C(=O)NCc2ccc(CNC(=O)OC(C)(C)C)cc2)c1C(=O)NCc1ccc(CNC(=O)OC(C)(C)C)cc1	-115*	/	-6%	/	-66%	-3
CN(C)c1ccc(C(=C2C=CC(=[N+](C)C)C=C2)c2c(O)c(S(=O)(=O)[O-])cc3cc(S(=O)(=O)O)ccc23)cc1	/	/	-11%	/	/	/
CN1/C(=C\C(=O)c2ccco2)C(C)(C)c2ccccc21	-2	-86*	2%	0%	0%[57.5 µM]	7
CC(CNC(=O)CCCn1c(=O)c2cccn2c2ccccc21)c1ccccc1 (stereo unspecified)	/	-78*	-3%	-2%	i	/
COc1cc(C)ccc1OCC(=O)NC1CCCCCC1	-15	-11	1%	0%	i	1
CCc1ccc(NC(=O)CSc2nc3ccccc3c(=O)n2CCNC(C)=O)cc1	/	-3	-3%	2%	-31%	/
CCCCCCC(=O)N1C/C=C\C(c2ccc(OC)cc2)N(Cc2ccc(F)cc2)C(=O)C1 (stereo unspecified)	/	/	-7%	-3%	-31%	/
Cc1ccc(/C=C/C(=O)N2CCCN(C(=O)/C=C/c3ccc(C)cc3)CC2)cc1	-23	-15	3%	2%	i	0
Cc1ccc(NC(=O)CCN2CCN(C/C=C/c3ccccc3)CC2)cc1	-86*	-4	-2%	0%	-60%[57.5 µM]	-96*
O=C(NCC(=O)N1CC=C(c2ccccc2)CC1)c1ccc(OC(F)F)cc1	-80*	3	-2%	/	-7%	35
COCC(=O)OCC(=O)N1N=C(c2ccc(Cl)cc2)CC1c1ccco1 (stereo unspecified)	-16	13	-3%	-1%	i	-13
CCOc1ccc2nc(Cl)c(C3CC(c4ccco4)=NN3S(C)(=O)=O)cc2c1 (stereo unspecified)	-12	-71*	3%	9%	-9%	-1
Cn1nc(C(C)(C)C)cc1C(=O)NNC(=O)c1cccc(Cl)c1	4	-2	1%	0%	-83%	2
O=C(CSC1CS(=O)(=O)c2cc([N+](=O)[O-])ccc21)NNC(=O)c1ccccc1 (stereo unspecified)	-6	-9	-1%	-5%	i	-4
Cc1noc(C)c1NC(=O)N(C)C[C@H]1Oc2ccc(NC(=O)NC3CCCCC3)cc2C(=O)N([C@H](C)CO)C[C@@H]1C	1	/	-3%	/	-17%	1
CCC(C)(C)NC(=O)C(c1ccccc1)N(Cc1cccs1)C(=O)Cn1nnc2ccccc21 (stereo unspecified)	8	-11	-5%	/	i	-7
O=C1NC2CCCCN2C12CCN(CCCN1c3ccccc3CCc3ccc(Cl)cc31)CC2 (stereo unspecified)	/	-74*	-5%	/	/	/
SMILES	KCNH2 3.1 block	RXFP1 antagonist	GRP78 ERSR act	RXFP1 ag	PTHR1 agonist	hERG WT inh
Cc1ccc(S(=O)(=O)CC2CSc3nnc(C)c(=O)n32)cc1 (stereo unspecified)	-93*	2	-8%	0%	i	-5
O=S(=O)(c1ccccc1)c1nc(-c2ccco2)oc1N1CCOCC1	6	3	-6%	0%	-6%[57.5 µM]	-4
Cc1ccc(C)c(N2CCN(C(=O)c3cc4ccccc4oc3=O)CC2)c1	24	2	-2%	0%	-15%	1
S=c1[nH]c(-c2ccc(Cl)cc2)cs1	-3	-2	4%	-3%	-25%	-7
Fc1ccc(Nc2c3c(nc4ccccc24)CCC3)cc1	-91*	-4	-6%	0%	-33%	3
Cc1cc(NC(=O)CSCC(=O)N(C)Cc2ccc(Cl)c(Cl)c2)no1	10	3	-3%	-2%	-5%	-95*
CSc1oc(-c2ccc(F)cc2)nc1S(=O)(=O)c1ccccc1	14	2	-2%	2%	-16%	-4
CN(C)CCCN(C(=O)CCc1ccccc1)c1nc2ccc(F)cc2s1	-7	-16	-4%	0%	i	25
O=C(O)C(Cc1ccc(O)cc1)N1C(=O)c2c(Cl)c(Cl)c(Cl)c(Cl)c2C1=O (stereo unspecified)	-21	-62*	-6%	/	i	4
CCc1ccc(NC(=O)CSc2nc3ccccc3c(=O)n2CCCN2CCC(C)CC2)cc1	-97*	-11	-11%	2%	-24%	-135*
C=CCn1c(SC(C)C(=O)Nc2ccc(Cl)cn2)nnc1C1CC1 (stereo unspecified)	-13	20	2%	-2%	i	4
CCOC(=O)C1=C(O)/C(=C/c2cn(CC(=O)N3CCCC3)c3ccccc23)SC1=Nc1ccccc1	-13	-7	-1%	0%	i	-102*
O=C(N/N=C/c1sc(N2CCOCC2)nc1-c1ccccc1)c1ccccc1F	-4	7	-4%	-2%	4%	0
CCCCNc1c(-c2ccc(SC3CCCCC3)c(OC)c2)nc2ccc(C)cn12	-72*	/	-3%	/	-51%	8
CCOc1ccc(CCNC(=O)CSc2nc3ccccc3nc2Cc2ccc(C)cc2)cc1OCC	/	2	-1%	14µM*	-23%	/
COc1ccc(CN(C2CCCC2)S(=O)(=O)c2ccc(-n3cnnn3)cc2)cc1	-71*	-1	-6%	1%	i	-39
COc1ccc(CCNC(=O)c2ccc(CN3CCC(Cc4ccccc4)CC3)cc2)cc1OC	-93*	-2	-2%	1%	-21%	-23
CCOC(=O)c1ccccc1NC(=O)N1CC(C)Oc2ccc(C)cc21 (stereo unspecified)	/	?	8%	0%	i	/
Clc1ccccc1CSC1=NCCN1	3	4	-3%	0%	-5%	2
COc1ccc(CN2CCC(C(=O)c3ccc(F)cc3)CC2)cc1	-73*	-2	-3%	0%	-15%	-7
CC1=NN(c2ccc(C)cc2)C(=O)/C1=C\C=C\c1ccccc1	10	-37	-1%	1%	-31%	-2
OCCN1CCN(CCCN2c3ccccc3Sc3ccc(Cl)cc32)CC1	-7	?	-12%	-2%	-7%	29
O=C(COc1ccc([N+](=O)[O-])cc1)Nc1ccc(NC(=O)c2ccccc2)cc1	/	-7	-3%	3%	-9%	19
C[C@@]12C(=O)Nc3ccc(Cl)cc3C(=O)N1[C@H]1c3cc(Cl)ccc3OC[C@@H]1[C@@H]2c1ccccc1	-43	/	-5%	/	i	0
C=C1CC2C=C(NC(C)=O)CC(C1)C2 (stereo unspecified)	-83*	0	-1%	1%	-9%[57.5 µM]	-7

Screens deposited in PubChem by National Center for Advancing Translational Sciences (NCATS).
